Reference: PubChem BioAssay AID651820 (National Center for Advancing Translational Sciences (NCATS), 2012)
The whole screen tested about 340,000 compounds, of which about 12,000 (3.5%) were called active. Where a call stands in place of a potency, no number is given. Inconclusive results (about 18%) are left out. Many of the other results were omitted from the sample, so actives are more common in it than they were. Unmarked numbers belong to inactive results. Calls come from the whole dose curve; as a rule, active = well fitted inhibition curve with a large enough effect; inconclusive = small, poorly fitted or top-dose-only effect, or another doubt; inactive = no such curve, though single readings can be large or run the other way.

Experiment: qHTS Assay for Inhibitors of Hepatitis C Virus (HCV)
Settings: Huh7.5.1 HCVcc-Cre infection, luciferase reporter, 44 h; series mostly up to 41.8 µM
Procedure, shortened: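 Reporter virus HCVcc-Cre (~0.5 moi) infects cells exposed to compound; seeding density 1,000 cells/well with 4 h settling beforehand. Luminescence, 15 sec read, taken 44 h post-infection following a 15 min RT substrate incubation.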
Potency is the fitted concentration of half-maximal effect.

SMILES | Potency | activity change, negative = inhibition
Cc1cc(NC(=O)COC(=O)/C=C/c2ccc(C)o2)no1 | inactive | –
CCOC(=O)C1=C(c2ccccc2)NC(=O)NC1c1cc(OC)c(OC)cc1OC (stereo not drawn) | inactive | –
Cc1ccc(S(=O)(=O)CC(=O)Nc2sc(C)c(C)c2C(N)=O)cc1 | inactive | –
O=C(Cc1ccc([N+](=O)[O-])cc1)NCCc1ccc2c(c1)OCO2 | inactive | –
CCN(C(=O)CSc1ncnc2c1cnn2-c1ccccc1)C1CCS(=O)(=O)C1 (stereo not drawn) | inactive | –
CCCCn1c(N)c(N(CC(C)C)C(=O)C2CSC3(C)CCC(=O)N23)c(=O)[nH]c1=O (stereo not drawn) | inactive | –
Cc1nn(Cc2ccccc2)c(C)c1C(=O)NCCN1C(=O)S/C(=C\c2ccc(F)cc2)C1=O | inactive | –
Cc1cn(C2CC(O)C(CO)O2)c(=O)n(CCCc2ccccc2)c1=O (stereo not drawn) | inactive | –
CN(CC(=O)Nc1ccc(Cl)c(C(F)(F)F)c1)C(=O)CCC(=O)c1ccccc1 | 11.2 µM (active) | –
NC(=O)C1(Nc2ccc([N+](=O)[O-])cc2)CCCC1 | inactive | –
CN(C(=O)CN1C(=O)NC(C)(CCc2ccccc2)C1=O)c1ccccc1 (stereo not drawn) | inactive | –
CCc1nn(CCCN2CCN(c3cccc(Cl)c3)CC2)c(=O)n1CCOc1ccccc1 | 10 µM (active) | –
O=C1CCCC2=C1C(c1ccccc1)n1c(s/c(=C/c3cccc(F)c3)c1=O)=N2 (stereo not drawn) | inactive | –
Cc1nc2sc(C(c3ccco3)N3CCOCC3)c(O)n2n1 (stereo not drawn) | inactive | –
O=C(NCCc1ccc(F)cc1)c1ccc(S(=O)(=O)N2CCCCC2)cc1 | inactive | –
Oc1ccc2ccccc2c1N=Nc1nccs1 | 8.91 µM (active) | –
O=C(CCC(=O)N1CCN(S(=O)(=O)c2ccc(Cl)cc2)CC1)NCc1cccc(C(F)(F)F)c1 | 11.2 µM (active) | –
CSc1nsc(SCC(=O)Nc2cc(C(=O)O)ccc2C)n1 | inactive | –
CCN(CC(=O)NCc1ccc(F)cc1)S(=O)(=O)c1ccc(Cl)s1 | inactive | –
COc1ccc(S(=O)(=O)N2CCN(c3cnccn3)CC2)cc1 | inactive | –
O=C(NCCN1CCOCC1)c1cc(-c2cccs2)nc2ccccc12 | inactive | –
O=C(c1ccc(N2CCOCC2)c([N+](=O)[O-])c1)N1CCN(c2ccccc2F)CC1 | inactive | –
O=C(NN=CC=Cc1ccccc1)C(O)C(O)C(=O)NN=CC=Cc1ccccc1 (stereo not drawn) | inactive | –

SMILES | Potency | activity change, negative = inhibition
CCOC(=O)C(=Cc1ccccc1OC)C(=O)OCC | 25.1 µM (active) | –
Cn1nc(-c2ccccc2)c2cc([N+](=O)[O-])ccc21 | 12.6 µM (active) | –
Cc1c(-c2ccccc2)nc(N)c(C#N)c1-c1cccs1 | inactive | –
CCOC(=O)C1=C(C)NC(=O)NC1c1ccccc1 (stereo not drawn) | inactive | –
CC(C)(C)S(=O)(=O)N1Cc2cc(CO)cc(CCO)c2[C@H]1CCO | inactive | –
Cc1ccc(C(=O)NNC(=O)CSc2nnc3ccccn23)cc1 | inactive | –
O=c1c2ccccc2nc2n1C(CSc1ccc(Cl)cc1)CN2 (stereo not drawn) | inactive | –
O=C(NCCc1ccc(F)cc1)c1n[nH]c2ccccc12 | inactive | –
O=C(O)c1ccc([N+](=O)[O-])cc1Sc1ccsc1 | inactive | –
Cc1ccc(S(=O)(=O)N2CCCCC2)cc1NC(=O)[C@@H]1CCCN1C(=O)c1cccs1 | inactive | –
Cc1nn(-c2ccc([N+](=O)[O-])cc2)c(N)c1-c1ccccc1 | inactive | –
COc1ccc(CCNC(=O)c2ccc3c(c2)NC(=O)C(N2CCOCC2)S3)cc1OC (stereo not drawn) | inactive | –
COC(=O)c1ccc(CNC(=O)c2ccc(S(=O)(=O)N3CCCCCC3)cc2)cc1 | inactive | –
NC(N)=Nc1nc(-c2ccccc2)c2cc(Cl)ccc2n1 | 11.2 µM (active) | –
COc1ccc(C(=O)Nc2cc(S(=O)(=O)N3CCCC3)ccc2Cl)cc1 | inactive | –
CCCOC(=O)Nc1sc2c(c1C(=O)OCC)CCC2 | 10 µM (active) | –
CN(C)CCNC(=O)/C(=C/c1cccc([N+](=O)[O-])c1)NC(=O)c1ccccc1 | inactive | –
CC(=O)N(C)c1ccc(NC(=O)Nc2cccc3ccccc23)cc1 | 12.6 µM (active) | –
O=C(NCc1ccccc1Cl)c1ccc2c(=O)n(CC3CCCO3)c(=S)[nH]c2c1 (stereo not drawn) | 6.31 µM (active) | –
O=C(NCC(=O)N1CCCCCCC1)c1ccccc1Cl | inactive | –
CC(C)c1cc(C(=O)O)n[nH]1 | inactive | –
CCN(CC)CCNC(=O)c1ccc(NS(=O)(=O)c2ccc3c(c2)OCCO3)cc1 | inactive | –
CC1CCCCC12NC(=O)N(CC(=O)N1CCN(c3ccccc3)CC1)C2=O (stereo not drawn) | inactive | –

SMILES | Potency | activity change, negative = inhibition
CC(C)CN(C(=O)CSc1ncnc2sccc12)C1CCS(=O)(=O)C1 (stereo not drawn) | inactive | –
O=C(CNC(=O)c1ccco1)NNC(=O)c1ccc(Br)cc1 | inactive | –
Cc1ccc(S(=O)(=O)CCC(=O)OCC(=O)N(C)Cc2ccccc2)cc1 | inactive | –
O=C(N/N=C/c1ccccn1)c1cccnc1 | inactive | –
CN(CC(=O)Nc1ccc(F)cc1)CC(=O)N1CCCCC1 | inactive | –
COC(=O)Cc1nc2c(N)nc(N)nc2[nH]c1=O | inactive | –
Cc1cc(C)c2nc(N3CCCC3)c(C#N)cc2c1 | inactive | –
COc1ccc(C(=O)Nc2ccc(CN3CCOCC3)cc2)cc1 | inactive | –
Cc1csc(=O)n1CC(=O)OCC(=O)N(CC(C)C)c1c(N)n(Cc2ccccc2)c(=O)[nH]c1=O | inactive | –
CC(C)c1cc(C(=O)N/N=C/C(Br)=C/c2ccccc2)n[nH]1 | 22.4 µM (active) | –
O=C(NCc1ccccc1)C1=C[C@@H](c2ccccc2)C[C@@H](OCCCCO)O1 | inactive | –
OC(COc1ccccc1)CN1CCN(c2cccc(Cl)c2)CC1 (stereo not drawn) | inactive | –
CCOc1ccc(NC(=O)Nc2cc(C)on2)cc1 | inactive | –
CN(Cc1ccccc1)C(=O)COC(=O)/C=C/c1ccc2c(c1)OCO2 | inactive | –
CC(=O)c1sc(NC(=O)CCCOc2ccccc2C)nc1C | inactive | –
O=C(NCc1cccs1)C1CCN(S(=O)(=O)c2ccc(Cl)cc2)CC1 | inactive | –
Cn1nc(C(=O)OCC(=O)N(Cc2ccccc2)C(C)(C)C)c2ccccc2c1=O | inactive | –
CCCc1nnc(SCC(=O)Nc2ccc(C(=O)OCC)cc2)o1 | inactive | –
O=C(Nc1nnc(-c2ccccc2)o1)c1cc(-c2cccs2)nc2ccccc12 | inactive | –
COC(=O)[C@@]1(C)[C@H]2C(=O)N(Cc3ccccc3)C(=O)[C@H]2[C@H]2CN=C(SCC3CC3)N21 | – | -7.38% [at 8.37 µM]
CCOC(=O)C1=C(c2ccc(OC)cc2)C(=O)c2ccccc2C1=O | 7.08 µM (active) | –
C/C(=N\NC(=O)c1ccccc1F)c1ccccn1 | 11.2 µM (active) | –
